HPGD block: blocks human HPGD enzyme activity. purified HPGD, NADH fluorescence kinetic, PGE2 substrate. P15428. Potency, µM, inactives show at the highest dose activity change, negative = inhibition, hits mostly inhibitors. actives 4.3% (n = 150,000); active means well fitted inhibition curve with a large enough effect, not every such curve was filed as active; inconclusive means small, poorly fitted or top-dose-only effect, or another doubt; inactive means no such curve, though single readings can be large or run the other way; further: potency means the concentration at half of the fitted maximal effect
Target sequence (P15428 whole entry, looked up): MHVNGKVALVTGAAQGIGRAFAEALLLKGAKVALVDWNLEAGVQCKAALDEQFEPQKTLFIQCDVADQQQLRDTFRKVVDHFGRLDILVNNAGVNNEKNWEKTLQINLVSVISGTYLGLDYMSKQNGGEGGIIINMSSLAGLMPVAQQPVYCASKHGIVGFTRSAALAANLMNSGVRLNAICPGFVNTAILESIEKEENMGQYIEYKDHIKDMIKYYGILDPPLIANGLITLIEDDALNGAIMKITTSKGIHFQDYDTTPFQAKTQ
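NADH formation kinetics: reaction with 30 uM PGE2 and 1 mM NAD+ (final), 20 nM enzyme, Tris-HCl pH 8 with Tween 20, after 15 min compound preincubation at room temperature. Fluorescence change, last versus first of five reads.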
PNC assembly inh: inhibitors of perinucleolar compartment assembly | PC3M PTB-GFP, PNC prevalence imaging, 16 h; hits give low values | activity change (PNC), negative = inhibition, % at 10 µM | actives 3.1% (n = 140,000);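 active means readout at or below -70, meaning at least 70% loss of cells showing the perinucleolar compartment, a nuclear body marking cancer cells; inconclusive means readout between -30 and a set limit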;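 further: plate controls were DMSO wells for no effect and camptothecin positive control wells for full effect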
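PC3M cells stably expressing PTB-GFP, 750–1000 cells/well, treated 16 h at 37 °C with compound (23 nl of library stock), in duplicate. After paraformaldehyde fixation and Hoechst stain, imaged at 20x; PNC prevalence scored by image analysis.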
ALOX12 inhib: 12-hLO (ALOX12) enzyme inhibition | P18054 | purified 12-hLO, xylenol orange hydroperoxide absorbance | Potency, µM (series often up to 57.1 µM), for the others: at the top dose activity change, negative = inhibition, most hits filed as inhibitors | actives 0.12% (n = 150,000) | AID 1452; further: potency means the concentration at half of the fitted maximal effect; nearly all actives have a fitted effect of over 55% in size
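Purified human 12hLO (150 nM), preincubated 15 min with compound, then 40 uM arachidonic acid for 30 min, room temperature, Hepes pH 7.0 with 0.01% Triton X-100. Hydroperoxide detected by ferrous iron/xylenol orange; 573/405 nm absorbance ratio gives reaction progress.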
15-hLO-2 inh: 15-hLO-2 (ALOX15B) enzyme inhibition | O15296 | purified 15hLO-2, xylenol orange hydroperoxide absorbance | Potency, µM (series often up to 57.1 µM), inactives show at the top dose activity change, negative = inhibition, usual class: inhibitors | actives 0.56% (n = 110,000); further: potency means the concentration at half of the fitted maximal effect; nearly all actives have a fitted effect of over 60% in size
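Enzyme 50 nM, AA 45 uM, 25 mM Hepes pH 7.5 + 0.01% Triton X-100; cpd preinc 15 min RT, rxn 90 min RT; stop/detect with 200 uM XO + 300 uM Fe(II) in 50 mM H2SO4, 30 min; A573/A405.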
IMPase Li cell: cell-permeable IMPase inhibitors with lithium potentiation; CHO-M1 cells, IP1 TR-FRET (IP-One), carbachol + lithium; AID 1457; Potency, µM (highest dose often 59.4 µM), inactives show top-dose activity, negative = IMPase inhibition, usual class: inhibitors; actives 0.35% (n = 210,000);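 further: IP1 builds up when IMPase is blocked and the TR-FRET signal falls; potency means the concentration at half of the fitted maximal effect; plate controls were basal vehicle for no effect and high inhibitor control for full effect; nearly all actives have a fitted effect of over 50% in size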
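Readout is a homogeneous TR-FRET IP1 immunoassay (Ex 320, Em 665 and 620), where raised cytosolic IP1 lowers signal. Cells were CHO-M1 treated 30 min at 37C with test compounds plus a little lithium; AC50 values came from Hill-equation fitting.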
IMPase cell inh: cell-permeable inhibitors of inositol monophosphatase (IMPase) | P97697 | CHO-M1 cells, IP1 accumulation, HTRF TR-FRET ratio | inhibition (IP1 accumulation), % at 46.1 µM | 120,000 tested, under 10 active; active means well fitted curve in the direction sought with a large enough effect in the signal ratio, not every such curve was filed as active; inconclusive means small, poorly fitted or top-dose-only effect, or a change in a side signal; inactive means no such curve, though single readings can be large or run the other way; the % refers to the signal ratio;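 further: cells stimulated with carbachol in lithium chloride buffer; plate controls were DMSO basal wells for no effect and reference inhibitor wells for full effect; higher means more IMPase inhibition seen as more IP1 and lower FRET ratio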
Target sequence (P97697 whole entry, looked up): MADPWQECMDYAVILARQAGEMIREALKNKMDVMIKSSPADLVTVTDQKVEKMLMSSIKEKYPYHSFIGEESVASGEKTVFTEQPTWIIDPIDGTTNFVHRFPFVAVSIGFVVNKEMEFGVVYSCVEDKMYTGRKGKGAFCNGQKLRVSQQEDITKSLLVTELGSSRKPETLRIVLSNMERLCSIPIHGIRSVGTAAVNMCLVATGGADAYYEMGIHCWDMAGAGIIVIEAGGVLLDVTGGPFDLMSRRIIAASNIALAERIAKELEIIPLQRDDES
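Measured: the HTRF emission ratio (665/620 nm) plus the 620 nm donor channel, each fitted to the Hill equation to give AC50. Cells were CHO-M1 given compounds up to 46 uM and a 30 min carbachol stimulation at 37C.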
Starred values were filed as active, the others as inactive; ? = inconclusive; / = no result given; ! = a repeat was not active; [ ] = another dose, or the depositor's remark. Sampled rows, rich in hits. Any-hit rate of the full collection: about 5.3%. Unless noted, the call rests on the fitted dose curve; in most records, active means well fitted curve in the direction sought with a large enough effect; inconclusive means small, poorly fitted or top-dose-only effect, or another doubt; inactive means no such curve, though single readings can be large; an effect the other way counts as inactive or inconclusive. Unless noted, on the % scale 0 is the no-effect control and ±100 the full control effect.

SMILES	HPGD block	PNC assembly inh	ALOX12 inhib	15-hLO-2 inh	IMPase Li cell	IMPase cell inh
Cc1cc(=O)oc2cc(OCC(=O)N3CCOCC3)ccc12	?	-100*	-11%	/	3%	-4
Cc1ccc(C2CC(=O)Oc3ccc(O)cc32)cc1 (stereo not drawn)	?	/	-4%[0.00818 µM]	?	-10%	/
Nc1nc(=S)[nH]c2c1C1(CCCC1)Cc1ccccc1-2	13µM*	22	-15%	?	?	-12
O=c1c2ccccc2[nH]c(=S)n1-c1cccc(S(=O)(=O)N2CCCC2)c1	/	-23	-1%	/	/	-1
CC1CCN(c2ccc(/C=N/n3nnnc3N)cc2[N+](=O)[O-])CC1	-1%	?	-1%	-6%	2%[38.3 µM]	-4
Cc1ccc(OCCSc2nc(N)cc(N)n2)cc1	/	/	/	/	6%	/
CC(C)(C)c1cc(C(=O)Nc2ccccc2)ccn1	-3%	-122*	10%	/	9%	-10
Cc1ccc(CN2CCN(Cc3cccn3-c3nccs3)CC2CCO)cc1 (stereo not drawn)	/	/	/	/	12%	/
C/C(=N\NC(=O)C1(C)CC1(Br)Br)c1ccc(NC(=O)c2ccc(C)o2)cc1 (stereo not drawn)	18µM*	-21	0%	/	15%	/
Cc1ccc(NC(=O)Cc2ccccc2)c(C)c1	/	/	/	/	-1%	/
Cc1c(Cl)c([N+](=O)[O-])nn1CCCC(=O)Nc1sc2c(c1C#N)CCC2	?	?	-3%	-17%	-1%	2
CCOC(=O)N1CC=C2C(C#N)=C(N)C(C#N)(C#N)[C@H](c3cccs3)C2C1 (stereo partly drawn)	-12%	-100*	-5%	/	9%	4
CCn1c2ccccc2c2cc(NC(=O)c3ccc(Br)o3)ccc21	4.5µM*	?	-7%	3.2µM*	21%[38.3 µM]	4
CC(C)(C)c1ccc(Oc2ccc(NC(=O)C3CC=CCC3C(=O)O)cc2)cc1 (stereo not drawn)	/	/	/	/	-19%	/
Cc1ccc2nc(-c3ccc(N4C(=N)SC5CS(=O)(=O)CC54)cc3)sc2c1 (stereo not drawn)	/	?	1%	/	/	-7
Oc1cccc2ccc[n+](CC(O)Cn3c4ccccc4c4ccccc43)c12 (stereo not drawn)	-13%	-25	0%	/	21%	17
CCCCn1nnc(NC(=O)c2sc3cc(Cl)ccc3c2Cl)n1	-26%	-4	-14%	-5%	10µM*	?
CCC(=O)Oc1ccc(C(=O)Nc2ccc3c(c2)OCO3)cc1	/	/	/	/	-9%	/
COc1ccc(CCN(C)CCCC(C#N)(c2cc(OC)c(OC)c(OC)c2)C(C)C)cc1OC (stereo not drawn)	-2%	-115*	-4%	/	12%	/
Cc1ccc(NC(=O)c2ccnc(C(C)(C)C)c2)cc1	-22%	-4	1%	/	3%	2
Cc1cc2cc(CNC(=O)c3ccc4c(c3)OCO4)ccc2[nH]1	20µM*	?	-13%	-5%	-8%[38.3 µM]	9
CNC(=S)Nc1cccc(Cl)c1C	/	/	/	/	-4%	/
CC(=O)/C=C\C1[C@]2(C)CCCC(C)(C)C2CC[C@@]1(C)O (stereo partly drawn)	-13%	/	-2%	5%	-6%	/
Cc1ccc2nc(NC(=O)C(NS(=O)(=O)c3cccc4nsnc34)C(C)C)sc2c1 (stereo not drawn)	0%	?	-17%	1%	4%[38.3 µM]	-3
Cc1cc(C)nc(NN2C(=O)/C(=C/c3ccccc3)SC2=S)n1	35µM*	-20	-5%	-25%	-1%[38.3 µM]	2
SMILES	HPGD block	PNC assembly inh	ALOX12 inhib	15-hLO-2 inh	IMPase Li cell	IMPase cell inh
CCCc1cc(=O)[nH]c(SCc2cccc(C)c2)n1	14µM*	34	-4%	-4%	-3%[38.3 µM]	8
CCCc1ccc(Oc2cn[nH]c2-c2ccc(O)c(C)c2O)cc1	18µM*	0	-24%	-3%	28%[38.3 µM]	9
O=C(COC(=O)c1cccs1)c1ccc2ccccc2c1	?	?	11%	/	20%	-4
COCOc1c2c(c(OCOC)c3c(OCOC)cccc13)/C(=N/NS(C)(=O)=O)C1=C2CCCC1	?	/	/	/	4%	/
O=C(/C=C/NNC(=O)c1ccccc1)c1ccc(Br)cc1	-23%	-8	-29%	-8%	-11%[38.3 µM]	8
C=CCOc1ccc(C2C(C(=O)c3ccco3)=C(O)C(=O)N2c2nnc(C)s2)cc1 (stereo not drawn)	/	/	/	/	11µM*	/
CC(C)c1ccc(CNC(=O)C(=O)NCC2CCCO2)cc1 (stereo not drawn)	/	/	/	/	-2%	/
Cc1nn(C)cc1C(=O)Nc1cc(Oc2ccc(Cl)cc2)cc([N+](=O)[O-])c1	-11%	-29	-8%	-2%	12%[38.3 µM]	-4
OCCN(Cc1ccccc1)C(=S)Nc1ccc(Cl)cc1Cl	/	/	/	/	-3%	/
Cc1ccc(OCc2nnc(SCc3cc(=O)[nH]c4ccccc34)n2-c2ccccc2)cc1	11µM*	-26	-9%	/	18%	13
[O-]/C(=C(\C(=S)Nc1cccc2ccccc12)[n+]1ccccc1)c1ccc2c(c1)OCCO2	?	-18	-9%	-29%	-6%[38.3 µM]	8
Cc1c(N=Cc2c(O)n(Cc3ccco3)c(=O)c3ccccc23)c(=O)n(-c2ccccc2)n1C	-12%	-100*!	-13%	?	31%[38.3 µM]	0
Cc1[nH]ccc(=O)c1OCc1ccc(Cl)cc1	-13%	-124*	5%	-4%[11.4 µM]	19%[38.3 µM]	?
COc1ccc(-c2c(C)nn(-c3ccccc3)c2N)cc1	20µM*	-10	-8%	-12%	27%[38.3 µM]	3
O=C(Nc1nccs1)c1cnccn1	-9%	-100*	-1%	/	7%	-5
O=C(CSc1nc2ncc(Cl)cc2[nH]1)N(Cc1ccccc1)C1CCS(=O)(=O)C1 (stereo not drawn)	/	/	/	/	-1%	/
CC(=O)c1c(N2CCOCC2)nc(=S)n(-c2ccc([N+](=O)[O-])cc2)c1C	-14%	-113*	-1%	4%	11%[38.3 µM]	-11
COc1ccc(C2Oc3ccccc3C3=C2C(c2cccs2)n2ncnc2N3)cc1 (stereo not drawn)	-27%	-112*	-21%	17%	35%[38.3 µM]	16
CCNc1nc2c(c(=O)[nH]c(=O)n2C)n1CC(C)C	-12%	-7	1%	-4%	9%[38.3 µM]	6
O=C(Nc1ccc2cn[nH]c2c1)c1ccccc1F	?	?	-1%	/	5%	/
CC1CC(C)CN(C(=O)c2ccc(CSc3nc4ccncc4[nH]3)cc2)C1 (stereo not drawn)	5.6µM*	39	-1%	/	0%	/
CC(C)c1ccc(NC(=S)NN(c2ccccc2)c2ccccc2)cc1	22µM*	-85*	?	/	12%	/
Cc1ccc(NC(=O)COc2cccc3ccc(C)nc23)c(Br)c1	11µM*	-16	-4%	/	6%	/
C(=N\N1CCN(Cc2ccccc2)CC1)/c1cccnc1	-5%	-116*	-2%	/	2%	/

Assay outcomes as filed in PubChem.
